For some assays here: Measured potencies and affinities stand elsewhere. The source made the active and inactive calls. Unless noted, the rule behind the calls is not given here.
How the values were obtained:
[1] = antimalarial activity against Dd2 strain (AID 2302;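 active = growth inhibition above 50% at the single 2 µM test dose, taken to imply half-maximal potency below 2 µM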;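 note: 0% = DMSO untreated growth and 100% = chloroquine plus artemisinin killed control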); settings: P. falciparum Dd2 in RBCs, LDH growth readout, 72 h; at 2 µM; active compounds read high
[2] = HepG2 cytotoxicity, primary screen, cytotoxicity control for P. falciparum antimalarial project, cell-based, ATP luminescence (AID 2303;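 active = inhibition above 50%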;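 note: 0% = DMSO wells and 100% = digitonin-killed cells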); settings: HepG2 viability, 24-48 h, at 10 µM, active compounds read high
[3] = biological target: L-lactate dehydrogenase (Plasmodium falciparum (isolate CDC / Honduras)) (UniProt Q27743); assay: PfLDH activity inhibition – cell lysate, 3D7 strain, counter-screen for P. falciparum growth inhibition project (AID 2304);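 note: 0% = vehicle and 100% = reference inhibitor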; settings: P. falciparum 3D7 crude extract, LDH APAD/NBT absorbance; at 2 µM; active compounds read high
Sequence of L-lactate dehydrogenase (Plasmodium falciparum (isolate CDC / Honduras)) (Q27743 whole entry, looked up): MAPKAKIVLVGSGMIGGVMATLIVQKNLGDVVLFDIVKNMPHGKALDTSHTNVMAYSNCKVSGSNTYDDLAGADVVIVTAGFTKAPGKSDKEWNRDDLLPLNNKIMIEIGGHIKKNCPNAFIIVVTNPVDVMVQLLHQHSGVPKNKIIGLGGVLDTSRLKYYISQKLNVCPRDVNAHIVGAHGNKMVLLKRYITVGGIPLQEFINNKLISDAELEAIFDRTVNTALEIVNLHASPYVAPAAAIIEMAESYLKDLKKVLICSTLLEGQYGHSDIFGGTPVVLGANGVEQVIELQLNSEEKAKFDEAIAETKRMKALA

[4] = inhibition of 3D7 malaria parasite growth – strain 3D7 (AID 2306);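 note: 0% = DMSO wells and 100% = chloroquine plus artemisinin control wells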; settings: P. falciparum 3D7 erythrocytic growth, LDH absorbance, 72 h; at 2 µM; active compounds read high
[5] = biological target: Calcium-dependent protein kinase 1 (Plasmodium falciparum (isolate 3D7)) (UniProt P62344); assay: PfCDPK1 kinase inhibitors, biochemical, TCAMS library (AID 1159585; cut-off not given, nearly all actives have IC50 up to about 0.98 µM;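 note: inhibitors leave more ATP so luminescence rises with inhibition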); settings: recombinant PfCDPK1, Kinase-Glo ATP depletion luminescence
Sequence of Calcium-dependent protein kinase 1 (Plasmodium falciparum (isolate 3D7)) (P62344 whole entry, looked up): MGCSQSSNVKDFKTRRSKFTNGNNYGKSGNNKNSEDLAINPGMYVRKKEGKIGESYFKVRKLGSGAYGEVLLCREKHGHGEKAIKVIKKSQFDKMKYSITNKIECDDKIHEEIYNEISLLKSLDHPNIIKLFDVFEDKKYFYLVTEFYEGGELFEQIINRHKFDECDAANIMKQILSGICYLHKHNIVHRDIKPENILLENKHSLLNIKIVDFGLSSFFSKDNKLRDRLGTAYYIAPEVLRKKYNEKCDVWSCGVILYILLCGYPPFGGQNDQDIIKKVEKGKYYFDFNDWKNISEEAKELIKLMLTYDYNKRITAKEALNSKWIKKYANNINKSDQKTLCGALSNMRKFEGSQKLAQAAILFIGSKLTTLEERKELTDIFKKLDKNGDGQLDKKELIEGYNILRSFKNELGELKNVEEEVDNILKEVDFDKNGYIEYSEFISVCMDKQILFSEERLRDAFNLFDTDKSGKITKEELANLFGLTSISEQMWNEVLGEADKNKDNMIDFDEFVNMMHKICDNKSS

[6] = biological target: Plasmodium falciparum protein kinase 6 (PK6, PF3D7_1337100) (UniProt Q8IDW1); assay: PfPK6 kinase inhibitors, biochemical, TCAMS library (AID 1159586); settings: recombinant PfPK6, Kinase-Glo ATP depletion luminescence
Sequence of Plasmodium falciparum protein kinase 6 (PK6, PF3D7_1337100) (Q8IDW1 1-305): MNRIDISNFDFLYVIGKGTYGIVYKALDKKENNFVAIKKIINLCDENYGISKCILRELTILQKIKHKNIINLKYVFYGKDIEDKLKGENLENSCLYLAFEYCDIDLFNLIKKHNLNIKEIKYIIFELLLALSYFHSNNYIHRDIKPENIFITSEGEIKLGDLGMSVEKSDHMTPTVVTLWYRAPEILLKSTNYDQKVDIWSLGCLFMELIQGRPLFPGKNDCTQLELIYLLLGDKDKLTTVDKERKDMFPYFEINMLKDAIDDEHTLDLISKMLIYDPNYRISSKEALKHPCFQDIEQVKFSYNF

[7] = biological target: Protein kinase 7 (PK7), Plasmodium falciparum 3D7 (PF3D7_0213400) (UniProt Q7YTF7); assay: inhibition of Plasmodium PK7 catalytic activity – biochemical, TCAMS antimalarial set, Kinase-Glo luminescence (AID 1159587); settings: recombinant PfPK7, Kinase-Glo ATP depletion luminescence
Sequence of Protein kinase 7 (PK7), Plasmodium falciparum 3D7 (PF3D7_0213400) (Q7YTF7 1-343): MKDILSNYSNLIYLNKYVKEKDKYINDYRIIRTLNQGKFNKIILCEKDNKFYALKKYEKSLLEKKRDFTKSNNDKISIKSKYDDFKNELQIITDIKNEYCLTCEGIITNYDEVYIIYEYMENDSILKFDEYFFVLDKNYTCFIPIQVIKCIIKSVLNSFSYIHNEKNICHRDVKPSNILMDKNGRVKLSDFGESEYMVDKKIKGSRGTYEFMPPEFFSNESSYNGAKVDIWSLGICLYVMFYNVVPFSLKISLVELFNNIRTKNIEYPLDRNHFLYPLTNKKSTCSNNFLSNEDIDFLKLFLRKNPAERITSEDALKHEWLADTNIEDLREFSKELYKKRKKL

[8] = biological target: Calcium-dependent protein kinase 4 (Plasmodium falciparum (isolate 3D7)) (UniProt Q8IBS5); assay: PfCDPK4 kinase inhibitors, biochemical, TCAMS library (AID 1159588; cut-off not given, nearly all actives have IC50 up to about 0.91 µM); settings: recombinant PfCDPK4, Kinase-Glo ATP depletion luminescence
Sequence of Calcium-dependent protein kinase 4 (Plasmodium falciparum (isolate 3D7)) (Q8IBS5 whole entry, looked up): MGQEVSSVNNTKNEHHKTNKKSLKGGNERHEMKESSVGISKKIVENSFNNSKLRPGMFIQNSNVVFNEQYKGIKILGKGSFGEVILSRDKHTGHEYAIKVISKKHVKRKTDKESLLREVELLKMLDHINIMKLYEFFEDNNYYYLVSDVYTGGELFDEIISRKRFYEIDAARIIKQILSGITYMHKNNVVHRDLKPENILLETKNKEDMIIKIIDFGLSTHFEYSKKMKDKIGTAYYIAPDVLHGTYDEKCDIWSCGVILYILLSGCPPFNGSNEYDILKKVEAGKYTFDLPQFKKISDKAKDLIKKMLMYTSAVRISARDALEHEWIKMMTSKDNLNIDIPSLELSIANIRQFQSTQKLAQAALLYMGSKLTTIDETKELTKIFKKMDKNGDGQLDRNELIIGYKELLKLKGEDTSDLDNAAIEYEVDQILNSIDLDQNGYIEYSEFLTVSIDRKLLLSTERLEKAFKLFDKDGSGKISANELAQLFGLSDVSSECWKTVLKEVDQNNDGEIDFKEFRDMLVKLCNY

COc1ccccc1CCCN1C(=O)C(c2ccccc2)(c2ccccc2)N=C1N
active: growth inhibition [1] 99% | growth inhibition [4] 99%
inactive: inhibition [2] 49% | inhibition [3] -3% | outcome [5] | outcome [6] | outcome [7] | outcome [8]

Cc1cc(C)cc(OCC(O)CN(CCN2CCOCC2)C(=O)Nc2ccc(Br)cc2)c1 (stereo not given)
inactive: growth inhibition [1] 19% | inhibition [2] 7% | inhibition [3] 0% | outcome [5] | outcome [6] | outcome [7] | outcome [8]
active: growth inhibition [4] 85%

O=C(NC1CCN(Cc2ccccc2)CC1)c1cc(-c2cccnc2)nc2ccc(Cl)cc12
active: growth inhibition [4] 97%
inactive: growth inhibition [1] 26% | inhibition [2] -3% | inhibition [3] 1% | outcome [5] | outcome [6] | outcome [7] | outcome [8]

CCCC(CNCc1cccc(OCC)c1)CNc1cc(=O)c2ccccc2[nH]1 (stereo not given)
inactive: inhibition [2] -4% | inhibition [3] 4% | outcome [5] | outcome [6] | outcome [7] | outcome [8]
active: growth inhibition [1] 97% | growth inhibition [4] 101%

COc1ccc(-c2cccc(NC(=O)c3cccc(Cl)c3)c2)cc1CN(C)CCN(C)C
inactive: inhibition [2] 32% | inhibition [3] 4% | outcome [5] | outcome [6] | outcome [7] | outcome [8]
active: growth inhibition [1] 73% | growth inhibition [4] 101%

CCOC(=O)CCCCCNC[C@H](O)c1ccccc1
active: growth inhibition [4] 98%
inactive: growth inhibition [1] 0% | inhibition [2] 2% | inhibition [3] 5% | outcome [5] | outcome [6] | outcome [7] | outcome [8]

O=c1cc(NCCCNC2CCOc3c(Cl)cc(Cl)cc32)[nH]c2ccccc12 (stereo not given)
active: growth inhibition [1] 88% | growth inhibition [4] 100%
inactive: inhibition [2] -7% | inhibition [3] -3% | outcome [5] | outcome [6] | outcome [7] | outcome [8]

O=C(Nc1ccc2c(c1)CCNCC2)c1ccc(-c2ccc(Cl)cc2)cc1
active: inhibition [2] 71% | growth inhibition [4] 96%
inactive: growth inhibition [1] 38% | inhibition [3] 0% | outcome [5] | outcome [6] | outcome [7] | outcome [8]

Cc1cc(NCC2CCN(CC3CCCCC3)C2)nc(Nc2ccc(Cl)cc2)n1 (stereo not given)
inactive: inhibition [2] 2% | inhibition [3] -3% | outcome [5] | outcome [6] | outcome [7] | outcome [8]
active: growth inhibition [1] 74% | growth inhibition [4] 101%

CCCCCCN1CCCN(Cc2ccc(C(=O)Nc3ccc(Cl)cc3)cc2)CC1
active: growth inhibition [1] 54% | inhibition [2] 50% | growth inhibition [4] 89%
inactive: inhibition [3] 3% | outcome [5] | outcome [6] | outcome [7] | outcome [8]

Cc1cc(Nc2ncc3c(n2)N(C2CCC2)CC3)ccc1N1CCN(C)CC1
active: growth inhibition [1] 100% | growth inhibition [4] 101%
inactive: inhibition [2] 27% | inhibition [3] -2% | outcome [5] | outcome [6] | outcome [7] | outcome [8]

COc1ccc2cc(C(c3nnnn3CC3CCCO3)N3CCc4ccccc43)c(=O)[nH]c2c1 (stereo not given)
active: growth inhibition [4] 94%
inactive: growth inhibition [1] 3% | inhibition [2] -3% | inhibition [3] -1% | outcome [5] | outcome [6] | outcome [7] | outcome [8]

CCN1CCC(N(Cc2ccc(-c3ccc(C(F)(F)F)cc3)cc2)C(=O)Cn2c(CCc3cccc(F)c3F)cc(=O)c3c2CCC3)CC1
active: growth inhibition [1] 85% | growth inhibition [4] 89%
inactive: inhibition [2] 49% | inhibition [3] -1% | outcome [5] | outcome [6] | outcome [7] | outcome [8]

O=C(/C=C/c1ccccc1Cl)NC1CCC(CN2CCC(c3c[nH]c4ccncc34)CC2)CC1 (stereo not given)
active: growth inhibition [1] 100% | growth inhibition [4] 100%
inactive: inhibition [2] 19% | inhibition [3] -2% | outcome [5] | outcome [6] | outcome [7] | outcome [8]

CC(=O)c1c(Cc2ccccc2Cl)c[nH]c1C
inactive: inhibition [2] -2% | inhibition [3] 0% | outcome [5] | outcome [6] | outcome [7] | outcome [8]
active: growth inhibition [1] 53% | growth inhibition [4] 95%

Cc1cc(N(C)C2CCN(CC3CCCCC3)C2)nc(Nc2ccc(Br)cc2)n1 (stereo not given)
active: growth inhibition [4] 98%
inactive: growth inhibition [1] 38% | inhibition [2] 14% | inhibition [3] -1% | outcome [5] | outcome [6] | outcome [7] | outcome [8]

O=C1NC(c2ccc(N3CCCCCC3)cc2)Nc2ccccc21 (stereo not given)
inactive: inhibition [2] 19% | inhibition [3] 0% | outcome [5] | outcome [6] | outcome [7] | outcome [8]
active: growth inhibition [1] 96% | growth inhibition [4] 96%

c1ccc2[nH]c(-c3ccc(-c4ccc(CN5CCCCC5)cc4)s3)nc2c1
inactive: inhibition [2] 41% | inhibition [3] 2% | outcome [5] | outcome [6] | outcome [7] | outcome [8]
active: growth inhibition [1] 69% | growth inhibition [4] 102%

CC(C)(CNC(=O)[C@@H]1CCCN(CCOc2ccc(Cl)cc2)C1)c1nc(-c2ccc(Cl)c(O)c2)c(-c2ccncc2)[nH]1
inactive: inhibition [3] -7% | outcome [5] | outcome [6] | outcome [7] | outcome [8]
active: growth inhibition [1] 57% | inhibition [2] 58% | growth inhibition [4] 92%

CCCCCN1CCC(CNS(=O)(=O)c2ccc(C(=O)Nc3cccc(C(F)(F)F)c3)cc2)CC1
active: growth inhibition [4] 98%
inactive: growth inhibition [1] 13% | inhibition [2] 13% | inhibition [3] -7% | outcome [5] | outcome [6] | outcome [7] | outcome [8]

Cc1cc(N(C)C)nc(Nc2ccc(NC(=O)C(C)Oc3ccccc3)cc2)n1 (stereo not given)
inactive: growth inhibition [1] 30% | inhibition [2] 2% | inhibition [3] -1% | outcome [5] | outcome [6] | outcome [7] | outcome [8]
active: growth inhibition [4] 98%

CN1CCC(N2CCC(Oc3cccc(C(=O)NCCCC4CCCC4)c3)CC2)CC1
inactive: growth inhibition [1] 48% | inhibition [2] 41% | inhibition [3] -3% | outcome [5] | outcome [6] | outcome [7] | outcome [8]
active: growth inhibition [4] 101%

COc1ccc(CNCc2ccc(-c3ccc(-c4nc5c(C)cccc5[nH]4)s3)cc2)cc1
inactive: inhibition [3] 3% | outcome [5] | outcome [6] | outcome [7] | outcome [8]
active: growth inhibition [1] 89% | inhibition [2] 54% | growth inhibition [4] 100%

CC1(C)N=C(N)NC(Nc2ccc(Cl)cc2)=N1
active: growth inhibition [4] 97%
inactive: growth inhibition [1] -1% | inhibition [2] 8% | inhibition [3] -2% | outcome [5] | outcome [6] | outcome [7] | outcome [8]

CC1(C)[C@H]2CC[C@@H](CNc3nc(NCCc4cnc[nH]4)nc(Nc4ccc(Oc5ccccc5)cc4)n3)[C@@H]1C2
inactive: inhibition [2] 2% | inhibition [3] 3% | outcome [5] | outcome [6] | outcome [7] | outcome [8]
active: growth inhibition [1] 86% | growth inhibition [4] 99%

Cc1cccc2c(N=NC(=S)N(C)C)c(O)[nH]c12
active: growth inhibition [1] 59% | growth inhibition [4] 96%
inactive: inhibition [2] 48% | inhibition [3] -5% | outcome [5] | outcome [6] | outcome [7] | outcome [8]

Oc1ccc(CCNc2nc(NCc3ccc4cc(Cl)ccc4c3)nc(N3CCNCC3)n2)cc1
inactive: growth inhibition [1] 38% | inhibition [2] 14% | inhibition [3] -3% | outcome [5] | outcome [6] | outcome [7] | outcome [8]
active: growth inhibition [4] 92%

CCN1CCN(c2cc(C)c3cc(NC(=O)c4cccc(Cl)c4)ccc3n2)CC1
active: growth inhibition [1] 58% | growth inhibition [4] 100%
inactive: inhibition [2] 4% | inhibition [3] -4% | outcome [5] | outcome [6] | outcome [7] | outcome [8]

c1ccc(CN2CCC(NCc3ccccc3-c3cccc(CNC4CCCC4)c3)CC2)cc1
inactive: inhibition [2] 35% | inhibition [3] 6% | outcome [5] | outcome [6] | outcome [7] | outcome [8]
active: growth inhibition [1] 59% | growth inhibition [4] 101%

CN1CCC(c2cc3c(cc2Br)CCN3C(=O)Nc2ccc(-c3ccncc3)c(Cl)c2)CC1
active: growth inhibition [4] 91%
inactive: growth inhibition [1] -1% | inhibition [2] 26% | inhibition [3] -1% | outcome [5] | outcome [6] | outcome [7] | outcome [8]

Cc1cccc(NC(=O)c2ccc(C(=O)NC3CCN(CC4CCCCC4)CC3)cc2)c1
inactive: growth inhibition [1] 18% | inhibition [2] 14% | inhibition [3] -1% | outcome [5] | outcome [6] | outcome [7] | outcome [8]
active: growth inhibition [4] 95%

COc1ccc(-c2csc(NC(=O)CCC(=O)O)n2)cc1OC
inactive: growth inhibition [1] -2% | inhibition [3] 5% | outcome [5] | outcome [6] | outcome [7] | outcome [8]
active: inhibition [2] 63% | growth inhibition [4] 94%

Cc1ccc(Nc2nc3cc(Nc4ccnc(Nc5ccc(CS(C)(=O)=O)cc5)n4)ccc3o2)cc1
inactive: inhibition [3] 2% | outcome [5] | outcome [6] | outcome [7] | outcome [8]
active: growth inhibition [1] 66% | inhibition [2] 54% | growth inhibition [4] 99%

CCOC(=O)c1c(CNc2ccncc2)n(C)c2cc(Br)c(OC(C)=O)cc12
active: growth inhibition [1] 93% | growth inhibition [4] 96%
inactive: inhibition [2] -3% | inhibition [3] 5% | outcome [5] | outcome [6] | outcome [7] | outcome [8]

CN1CCC(C(=O)Nc2ccc(-c3ccc(-c4nc5ccccc5[nH]4)s3)cc2)CC1
active: growth inhibition [4] 99%
inactive: growth inhibition [1] 22% | inhibition [2] 30% | inhibition [3] 3% | outcome [5] | outcome [6] | outcome [7] | outcome [8]

Cc1cccc2[nH]c(-c3ccc(-c4ccc(NC(=O)C(C)CN(C)C)cc4)cc3)nc12 (stereo not given)
active: growth inhibition [1] 99% | growth inhibition [4] 99%
inactive: inhibition [2] 18% | inhibition [3] -6% | outcome [5] | outcome [6] | outcome [7] | outcome [8]

COc1cc2c(cc1OC)CN(CCCCc1ccc(NC(=O)c3cc(Cl)cc(Cl)c3)cc1)CC2
active: growth inhibition [4] 95%
inactive: growth inhibition [1] 4% | inhibition [2] 21% | inhibition [3] -3% | outcome [5] | outcome [6] | outcome [7] | outcome [8]

Cc1ccc2nc(C)cc(NN=Cc3ccc([N+](=O)[O-])cc3)c2c1
inactive: growth inhibition [1] 15% | inhibition [2] 10% | inhibition [3] 3% | outcome [5] | outcome [6] | outcome [7] | outcome [8]
active: growth inhibition [4] 102%

CCOc1ccc(-c2nonc2NC(=O)c2ccc(F)cc2)cc1OCC
active: growth inhibition [1] 99% | growth inhibition [4] 102%
inactive: inhibition [2] 36% | inhibition [3] 0% | outcome [5] | outcome [6] | outcome [7] | outcome [8]

O=C(NC1CCN(Cc2ccc(Cl)cc2)CC1)c1cn(-c2ccccc2)nc1-c1cccnc1
inactive: growth inhibition [1] 9% | inhibition [2] 13% | inhibition [3] -2% | outcome [5] | outcome [6] | outcome [7] | outcome [8]
active: growth inhibition [4] 93%
